SKKanGAS inh: SKKanGAS growth inhibition | inhibition, % at 7.5 µM | S. pyogenes SKKanGAS, kanamycin growth, BacTiter-Glo, 6 h | hit rate 1.3% among 300,000 | AID 1662;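 active = mean replicate score, as percent of positive control median, at least 50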;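 also: strain carries kanamycin resistance gene driven by streptokinase promoter and grows in 40 µg/ml kanamycin; loss of luminescence reflects streptokinase promoter inhibition or plain growth inhibition; 0% = median of DMSO wells and 100% = positive control at its reference dose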
tim23-1 inh: tim23-1 yeast growth inhibition. inhibition, % at 20 µM. S. cerevisiae tim23-1 growth, BacTiter-Glo luminescence, 24 h. hit rate 1.3% among 330,000. AID 463212;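 active = growth inhibition of the mutant yeast at or above 50%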;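 also: temperature-sensitive mutant grown at 25 °C; plate controls were DMSO-treated mutant yeast for no effect and medium wells lacking yeast for full effect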
TIM10 inh: inhibits growth of TIM10 yeast strain; S. cerevisiae TIM10 strain growth, BacTiter-Glo luminescence, 24 h; inhibition, % at 10 µM; hit rate 1.4% among 330,000; AID 463195;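 active = inhibition of 40% or more at the single tested concentration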;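 also: wild-type TIM10 isogenic control strain grown at permissive 25 °C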
NALP1 inh: blocks the NALP1 inflammasome reconstituted in yeast | S. cerevisiae NALP1/ASC/caspase-1 growth, X-gal OD620, 72 h | inhibition, % at 10 µM | hit rate 0.61% among 280,000; in the data active = inhibition mostly above about 24%, no sharp cut-off; inactive = mostly below about 32%
tim10-1 inh: growth inhibitors of tim10-1 mutant yeast | hit rate 2.2% among 330,000 | S. cerevisiae tim10-1 ts strain growth, BacTiter-Glo, 24 h | inhibition, % at 20 µM;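 active = inhibition of at least 40%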;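 also: mutant grown at 25 °C; 0% = DMSO wells with yeast and 100% = wells holding no yeast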
NLRP3 yeast inh: inhibitors of NALP3 inflammasome in yeast | hit rate 0.39% among 330,000 | inhibition, % at 10 µM | AID 2825 | Yeast reconstituted NLRP3/ASC/caspase-1, beta-gal luminescence, 24 h;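 active = inhibition of 50% or more; inactive = inhibition below 50%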;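 also: plate controls were induced DMSO wells for no effect and uninduced yeast grown without galactose for full effect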
* = called active by the depositor; / = no result given. A selection: hits, their analogues and other compounds. The true share with any hit is near 4.9%.

SMILES | SKKanGAS inh | tim23-1 inh | TIM10 inh | NALP1 inh | tim10-1 inh | NLRP3 yeast inh
Cc1cccc(C(CC(=O)N2CCCC2)c2ccccc2)c1O (stereo unspecified) | 8 | 34 | 1 | -6 | 25 | 12
Cc1cc(O)c(-c2cc(C(=O)Nc3cccnc3)[nH]n2)cc1C | -6 | 0 | -13 | 37* | 6 | -2
O=C(O)/C=C/c1ccc2ccccc2n1 | 3 | 11 | 9 | -1 | 8 | 8
COc1ccc([C@@H]2Sc3ccccc3NC(=O)[C@@H]2O)cc1 | -5 | 13 | 4 | / | 12 | 29
COC(=O)c1cc(C(=O)Nc2nc3ccccc3[nH]2)cc([N+](=O)[O-])c1 | 63* | -8 | -8 | 1 | -21 | 15
CC(=O)NS(=O)(=O)c1ccc(Nc2ccc([N+](=O)[O-])c3nonc23)cc1 | -3 | 10 | 16 | / | 8 | 23
CCOC(=O)c1ccccc1NC(=S)N1CCN(C(=O)c2ccco2)CC1 | 2 | 27 | 3 | 4 | 16 | 16
Cc1cc(O)c(C(=O)/C=C/c2cccc([N+](=O)[O-])c2)c(=O)o1 | 8 | 9 | 15 | / | 12 | 20
CN1CCN(c2ccc(Cl)cc2NC(=O)C2COc3ccccc3O2)CC1 (stereo unspecified) | -4 | -113 | -75 | 32* | -107 | 20
Cc1ccc2c(c1)c(N=Nc1ccc([N+](=O)[O-])cc1)c(O)n2C | 4 | 0 | -9 | 33* | 18 | 9
COc1ccc(C(=O)NC(=S)NNC(=O)[C@H]2C[C@@H]2c2ccccc2)cc1OC | 102* | -20 | 19 | -7 | 39 | 16
CNC(=O)c1c(NC(=O)c2ccc(N3C(=O)CCC3=O)cc2)sc2c1CCC(C)C2 (stereo unspecified) | 61* | 30 | -5 | 19 | 29 | 12
CCOCCn1c(=NC(=O)CSCC(=O)Nc2cc(C)on2)sc2cc(OC)ccc21 | 6 | 13 | 10 | 30 | 2 | 18
COc1ccc(-c2nnc(NC(=O)c3ccc(F)cc3)o2)cc1 | 91* | 11 | -9 | 10 | 9 | 19
COc1cc(OC)c(-c2noc(C(=O)OC(C)(C)C)c2C(=O)OC(C)(C)C)c(OC)c1 | 3 | 14 | -1 | 13 | 33 | 4
O/C(=C\c1nc2ccccc2[nH]1)c1cccs1 | 24 | 28 | 31 | -5 | -1 | 32
Cc1cc(N/N=C/c2cccc(Cl)c2)nc(-n2nc(C)cc2C)n1 | 104* | 34 | 26 | -14 | 21 | 26
CN1CCN(C(=O)C2=C[C@@H](C3CCCCC3)C[C@@H](OCc3ccc(CO)cc3)O2)CC1 | 3 | 23 | 10 | 24* | 7 | 11
O=C(COC(=O)/C=C/c1cccc(Br)c1)NC1CCCCCC1 | / | -2 | -3 | / | 1 | 5
CC(C)N(CCCNC(=O)C1CCN(C(=O)c2cc3sccc3n2C)CC1)Cc1ccccc1 | -8 | -1 | 9 | 0 | -6 | 27
COc1cc(NC(=S)N2CCCCC2C)cc(OC)c1OC (stereo unspecified) | -7 | 6 | 1 | -12 | 10 | -13
Cc1cc(/C=C2/SC(=O)NC2=O)c(C)n1-c1ccc(N2CCOCC2)cc1 | 90* | 4 | 8 | 16 | 13 | 5
CCOC(=O)c1c(N)nn(C(=O)CC)c1-c1ccccc1 | -4 | 19 | 15 | -7 | 12 | 1
C(=C\c1ccc2ccccc2n1)/c1ccccc1 | 15 | 25 | -2 | / | -8 | 36
CC(C)(CCO)Nc1ncnc2onc(-c3ccc(F)cc3)c12 | 4 | -2 | -7 | 17 | 5 | -1
SMILES | SKKanGAS inh | tim23-1 inh | TIM10 inh | NALP1 inh | tim10-1 inh | NLRP3 yeast inh
COc1ccc2[nH]c3c(c2c1)CCN1C(=O)C(CC(=O)NCCCn2ccnc2)C[C@H](C(=O)N(C(C)C)C(C)C)[C@@]31C (stereo partly specified) | / | 36 | -5 | / | 16 | /
COc1ccccc1NC(=O)C1CCN(c2ncccn2)CC1 | -1 | -4 | -19 | 25* | 15 | 17
O=C(Nc1nnc(-c2ccc3c(c2)CCCC3)o1)c1ccc(Cl)cc1Cl | 96* | 35 | 18 | 30 | 28 | 24
Cc1cccc(C(=O)OCC(=O)Nc2ccccc2C(=O)NC2CC2)c1 | / | 1 | -4 | / | 6 | 24
O=[N+]([O-])c1cnccc1Nc1ccccc1 | 3 | 7 | -17 | 33* | -1 | 7
CCOC(=O)c1c(NS(=O)(=O)c2ccc(Br)cc2)sc2c1CCC2 | 79* | 31 | 25 | / | 35 | -2
